In PubChem BioAssay (Tox21):
Records with an inconclusive call do not appear. A call without a number means that no potency is given here. Activity calls are given as the source filed them. Calls come from the whole dose curve; as a rule, active = well fitted curve in the direction sought with a large enough effect in the repeat runs; inconclusive = weak or mixed curves; inactive = no such curve, though single readings can be large; an effect the other way counts as inactive or inconclusive.

Key:
[1] = target: Cytochrome P450 2C9 (Homo sapiens) (UniProt P11712); assay: Cytochrome P450 Family 2 Subfamily C Member 9 (CYP2C9) small molecule antagonists: luciferase reporter qHTS assay (AID 1671198); note: series mostly up to about 120 µM
Cytochrome P450 2C9 (Homo sapiens), sequence (P11712 whole entry, looked up): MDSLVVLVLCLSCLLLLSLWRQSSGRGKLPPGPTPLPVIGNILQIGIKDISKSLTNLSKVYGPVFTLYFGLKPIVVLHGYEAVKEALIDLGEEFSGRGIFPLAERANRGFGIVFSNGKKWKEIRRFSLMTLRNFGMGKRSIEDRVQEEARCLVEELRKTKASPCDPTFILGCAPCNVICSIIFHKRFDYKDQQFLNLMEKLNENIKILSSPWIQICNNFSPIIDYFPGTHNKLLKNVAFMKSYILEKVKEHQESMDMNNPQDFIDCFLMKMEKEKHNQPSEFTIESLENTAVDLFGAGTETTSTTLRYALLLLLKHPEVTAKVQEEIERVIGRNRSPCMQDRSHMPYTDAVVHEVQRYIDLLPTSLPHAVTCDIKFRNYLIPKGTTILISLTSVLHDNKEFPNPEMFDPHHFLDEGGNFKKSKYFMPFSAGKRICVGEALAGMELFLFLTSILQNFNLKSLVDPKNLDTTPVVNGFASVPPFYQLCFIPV
Outline: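 Enzyme-substrate mix preincubated with compound 10 min at room temperature; reaction started with NADPH regeneration solution, 1 h 37C. Luminescent luciferin product read after 20 min detection reagent.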

[2] = target: Voltage-gated inwardly rectifying potassium channel KCNH2 (Homo sapiens) (UniProt Q12809); assay: Human Ether-a-go-go-Related Gene (hERG) channel small molecule antagonists: fluorescence cell-based qHTS assay (AID 1671200);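 note: hERG-expressing U2OS cells given a thallium stimulus after FluxOR II dye loading; series mostly up to about 77 µM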
Voltage-gated inwardly rectifying potassium channel KCNH2 (Homo sapiens), sequence (Q12809 whole entry, looked up): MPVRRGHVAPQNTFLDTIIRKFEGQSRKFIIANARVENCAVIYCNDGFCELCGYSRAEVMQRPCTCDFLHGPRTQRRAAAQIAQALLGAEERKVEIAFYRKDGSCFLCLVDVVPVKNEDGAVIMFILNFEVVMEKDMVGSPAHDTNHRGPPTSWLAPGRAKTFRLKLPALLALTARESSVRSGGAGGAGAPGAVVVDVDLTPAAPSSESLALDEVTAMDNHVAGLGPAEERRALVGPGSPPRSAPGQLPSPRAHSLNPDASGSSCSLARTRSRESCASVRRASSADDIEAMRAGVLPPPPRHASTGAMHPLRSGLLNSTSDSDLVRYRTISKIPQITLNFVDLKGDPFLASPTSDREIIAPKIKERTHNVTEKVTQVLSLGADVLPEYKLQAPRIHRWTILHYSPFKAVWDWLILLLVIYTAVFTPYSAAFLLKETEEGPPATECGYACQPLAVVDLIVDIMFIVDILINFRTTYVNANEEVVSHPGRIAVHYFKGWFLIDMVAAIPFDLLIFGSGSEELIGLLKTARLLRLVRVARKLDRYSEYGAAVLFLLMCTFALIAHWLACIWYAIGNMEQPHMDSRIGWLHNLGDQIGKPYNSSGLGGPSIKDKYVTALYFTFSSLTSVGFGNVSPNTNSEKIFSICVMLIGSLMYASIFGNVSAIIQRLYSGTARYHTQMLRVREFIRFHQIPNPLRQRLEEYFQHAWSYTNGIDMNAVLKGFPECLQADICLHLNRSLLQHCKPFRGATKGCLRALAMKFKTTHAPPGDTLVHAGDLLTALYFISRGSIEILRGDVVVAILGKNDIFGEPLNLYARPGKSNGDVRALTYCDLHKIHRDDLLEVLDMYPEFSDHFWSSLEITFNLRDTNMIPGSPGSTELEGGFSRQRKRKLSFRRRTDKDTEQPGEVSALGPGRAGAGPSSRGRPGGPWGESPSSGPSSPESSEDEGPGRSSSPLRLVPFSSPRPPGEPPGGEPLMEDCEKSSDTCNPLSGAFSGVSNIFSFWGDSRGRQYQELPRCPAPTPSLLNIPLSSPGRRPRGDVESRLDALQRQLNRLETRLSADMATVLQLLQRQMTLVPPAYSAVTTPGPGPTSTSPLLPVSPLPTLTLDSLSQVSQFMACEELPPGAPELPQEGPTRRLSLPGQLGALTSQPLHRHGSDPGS
Outline: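 Quantitative HTS in hERG-U2OS cells: thallium entry through the channel reports activity, read as continuous 480/540 nm fluorescence over 2 min after stimulus addition.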

[3] = target: Cytochrome P450 3A4 (Homo sapiens) (UniProt P08684); assay: Cytochrome P450 Family 3 Subfamily A Member 4 (CYP3A4) small molecule antagonists: luciferase reporter qHTS assay (AID 1671201); note: series mostly up to about 120 µM
Cytochrome P450 3A4 (Homo sapiens), sequence (P08684 whole entry, looked up): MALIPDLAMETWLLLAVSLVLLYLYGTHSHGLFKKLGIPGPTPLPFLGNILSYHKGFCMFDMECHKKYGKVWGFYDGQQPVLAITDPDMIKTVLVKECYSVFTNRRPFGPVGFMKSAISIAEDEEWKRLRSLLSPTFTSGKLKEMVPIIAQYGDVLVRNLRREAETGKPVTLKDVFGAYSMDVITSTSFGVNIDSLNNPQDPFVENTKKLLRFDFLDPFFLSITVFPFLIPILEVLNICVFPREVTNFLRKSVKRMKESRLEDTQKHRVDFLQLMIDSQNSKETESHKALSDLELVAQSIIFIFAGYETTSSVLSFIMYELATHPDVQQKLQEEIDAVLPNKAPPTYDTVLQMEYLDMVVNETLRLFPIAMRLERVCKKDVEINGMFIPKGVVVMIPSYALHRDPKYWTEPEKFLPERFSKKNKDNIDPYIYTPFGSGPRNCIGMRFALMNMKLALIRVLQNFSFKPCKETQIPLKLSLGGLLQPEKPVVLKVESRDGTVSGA
Outline: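 Inhibition of CYP3A4 is measured as loss of light: the enzyme converts a proluciferin substrate to luciferin, detected luminescently. Reaction ran 1 h at room temperature with NADPH regeneration after a 10 min compound preincubation.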

[4] = target: Cytochrome P450 1A2 (Homo sapiens) (UniProt P05177); assay: Cytochrome P450 Family 1 Subfamily A Member 2 (CYP1A2) small molecule antagonists: luciferase reporter qHTS assay (AID 1671199); note: potency is the fitted concentration of half-maximal effect
Cytochrome P450 1A2 (Homo sapiens), sequence (P05177 whole entry, looked up): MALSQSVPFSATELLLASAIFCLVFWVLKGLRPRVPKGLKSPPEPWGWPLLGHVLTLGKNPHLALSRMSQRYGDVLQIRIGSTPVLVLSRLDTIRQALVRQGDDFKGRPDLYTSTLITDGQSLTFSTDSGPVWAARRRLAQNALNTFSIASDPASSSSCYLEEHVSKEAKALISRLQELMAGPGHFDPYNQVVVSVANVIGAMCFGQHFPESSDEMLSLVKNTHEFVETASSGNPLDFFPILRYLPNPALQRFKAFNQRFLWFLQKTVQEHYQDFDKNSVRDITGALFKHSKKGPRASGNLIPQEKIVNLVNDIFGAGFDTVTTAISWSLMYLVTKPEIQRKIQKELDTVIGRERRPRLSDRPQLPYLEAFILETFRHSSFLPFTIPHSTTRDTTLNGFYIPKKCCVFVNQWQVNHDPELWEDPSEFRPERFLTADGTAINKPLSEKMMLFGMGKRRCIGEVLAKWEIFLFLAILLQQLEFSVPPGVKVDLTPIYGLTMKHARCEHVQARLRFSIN
Outline: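 Steps: enzyme-substrate mix dispensed; test compounds and furafylline control pinned in; 10 min room temperature; NADPH regeneration solution added, 1 h; reaction stopped with luciferin detection reagent; luminescence read after 20 min.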
Note: nearly all actives have a fitted effect of over 50% in size.

Row | Compound | Potency [1] | Potency [2] | Potency [3] | Potency [4]
1 | C[N+]12CCC(CC1)C(OC(=O)C(O)(c1ccccc1)c1ccccc1)C2 (stereo not given) | inactive | inactive | inactive | 
2 | C[N+](C)(C)CCCCCCCCCC[N+](C)(C)C | inactive | inactive | inactive | 
3 | O=C(CO)[C@@H](O)[C@H](O)[C@H](O)CO | inactive | inactive | inactive | 
4 | CC(=O)C1CCCCC1=O (stereo not given) |  | inactive |  | inactive
5 | CCOC(=O)c1cnc2c(cnn2CC)c1NN=C(C)C |  | inactive |  | 2.04 µM (active)
6 | CCOCC(C)O (stereo not given) | inactive | inactive | inactive | 
7 | CNC(=O)Nc1ccc(Cl)c(Cl)c1 |  | inactive |  | 5.03 µM (active)
8 | C[N+]1(C)[C@@H]2CC(OC(=O)[C@H](CO)c3ccccc3)C[C@H]1[C@@H]1O[C@@H]12 (stereo not given in full) |  | inactive | inactive | inactive
9 | CC[N+](CC)(CC(=O)Nc1c(C)cccc1C)Cc1ccccc1 (tested in a mixture with another compound) |  |  |  | inactive
10 | CCC1C(=O)OCC1Cc1cncn1C (stereo not given) |  | inactive |  | inactive
11 | CC(=O)OCC(=O)[C@@]1(O)[C@H](C)C[C@H]2[C@@H]3CCC4=CC(=O)C=C[C@]4(C)[C@@]3(F)[C@@H](O)C[C@@]21C |  | inactive |  | inactive
12 | CCCCCCCCCCCCSC | inactive | inactive | inactive | 
13 | CC/C=C\CCOC(C)OCC (stereo not given) | inactive | inactive | inactive | 
14 | Cc1ccc(C(=O)Nc2ccc(S(=O)(=O)O)c3cc(S(=O)(=O)O)cc(S(=O)(=O)O)c23)cc1NC(=O)c1cccc(NC(=O)Nc2cccc(C(=O)Nc3cc(C(=O)Nc4ccc(S(=O)(=O)O)c5cc(S(=O)(=O)O)cc(S(=O)(=O)O)c45)ccc3C)c2)c1 | inactive | inactive | inactive | 
